Source: PubChem BioAssay
A selection: hits, their analogues and other compounds. The true share with any hit is near 1.6%.
KCNQ2 enhance: potentiators of rat KCNQ2 potassium channel | O88943 | CHO-K1 KCNQ2, FluxOR thallium flux fluorescence; hits give high values | B-score at 10 µM | 310,000 tested, 0.54% active | AID 2239;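 active = fluorescence ratio B-score at least 3 SD of library B-scores, with initial fluorescence B-score within 3 of them, cut at about 5.3 in these data; same plate scores as AID 2156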;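 note: B-score of peak minus minimum over baseline fluorescence ratio after K+ and Tl+ stimulus; positive B-score means potentiation of KCNQ2 with more thallium influx and brighter signal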
Target sequence (O88943 whole entry, looked up): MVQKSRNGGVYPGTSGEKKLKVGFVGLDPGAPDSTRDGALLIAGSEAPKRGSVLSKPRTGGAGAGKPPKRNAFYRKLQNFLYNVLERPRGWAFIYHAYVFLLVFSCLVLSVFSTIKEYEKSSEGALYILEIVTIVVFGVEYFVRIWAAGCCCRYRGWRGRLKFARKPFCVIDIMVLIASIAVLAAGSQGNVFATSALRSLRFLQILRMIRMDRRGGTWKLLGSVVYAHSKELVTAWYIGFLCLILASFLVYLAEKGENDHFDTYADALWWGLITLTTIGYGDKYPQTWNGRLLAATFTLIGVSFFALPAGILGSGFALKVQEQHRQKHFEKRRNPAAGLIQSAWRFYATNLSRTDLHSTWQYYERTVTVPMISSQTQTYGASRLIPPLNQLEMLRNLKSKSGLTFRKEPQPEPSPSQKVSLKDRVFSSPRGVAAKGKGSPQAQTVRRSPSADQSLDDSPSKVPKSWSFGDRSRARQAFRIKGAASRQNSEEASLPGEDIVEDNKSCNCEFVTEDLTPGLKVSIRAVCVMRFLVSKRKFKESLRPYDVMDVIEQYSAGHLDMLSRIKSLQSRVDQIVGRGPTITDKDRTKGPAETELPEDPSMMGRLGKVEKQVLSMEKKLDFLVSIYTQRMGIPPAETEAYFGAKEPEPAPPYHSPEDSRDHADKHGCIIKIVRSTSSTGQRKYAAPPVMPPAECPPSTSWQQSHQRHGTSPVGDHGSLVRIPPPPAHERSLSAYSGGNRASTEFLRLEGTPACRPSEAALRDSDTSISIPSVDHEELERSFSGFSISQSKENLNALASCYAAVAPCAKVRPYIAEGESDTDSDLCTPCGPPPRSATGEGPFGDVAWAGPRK
KCNQ2 inh: KCNQ2 (rat) channel inhibition; O88943; CHO-K1 KCNQ2, FluxOR thallium flux, 20 min; hits give low values; B-score at 10 µM; 310,000 tested, 1.1% active;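 active = fluorescence ratio B-score at most minus 3 library SDs, with starting brightness B-score within 2 library SDs, cut at about -5.5 in these data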
Starred values were filed as active, the others as inactive; i = inactive; · = not tested or not shown.

SMILES	KCNQ2 enhance	KCNQ2 inh
NS(=O)(=O)c1ccc(CCNCc2cc(Cl)ccc2OCc2ccccc2)cc1	1.72	i
CCCN1CNC(=S)N(CC2CCCO2)C1 (configuration not stated)	1.08	i
CCOC(=O)c1nnn(CC(=O)N2N=C(c3cc(C)ccc3C)CC2c2ccc(OC)cc2)c1C(=O)OCC (configuration not stated)	-5.77	-5.77*
Cc1nn(-c2ccccc2)c(Cl)c1/C=N/NC(=O)OC(C)(C)C	·	i
CN1CCN(C(=S)NC(=O)c2ccccc2Br)CC1	·	i
Cc1ccc(NC(=O)NC2CCCc3ccccc32)cc1 (configuration not stated)	-5.78	-5.78*
O=C(Cc1c[nH]c2ccccc12)Nc1ccccc1N1CCOCC1	·	i
CCCCCCCC(=O)Nc1cc(C(=O)NCCC)ccc1N1CCC2(CC1)CC(c1ccccc1)=NO2	-5.98	-5.98*
COc1ccc(C(CC(=O)c2ccccc2)C2CCCCC2=O)cc1 (configuration not stated)	-5.75	-5.75*
COCCN1C(=O)/C(=C/c2ccc(OCc3ccc(C(=O)O)cc3)c(OC)c2)SC1=Nc1ccccc1	-6.08	-6.08*
COc1ccc(Cn2ccnc2SCC(=O)Nc2ccccc2F)cc1	·	i
Cc1cc(-c2ccccc2)nc2cc(C(=O)N(Cc3ccccc3)Cc3ccccc3)nn12	-7.24	-7.24*
CCc1nn(CC(=O)N2CC(C)CC(C)C2)c(=O)c2cccn12 (configuration not stated)	·	i
Cc1nn(-c2ccccc2)c(Cl)c1C(=O)OCC(=O)N(C)c1c(N)n(Cc2ccccc2)c(=O)[nH]c1=O	0.06	i
CC(=O)N1C(C(=O)O)Cc2c([nH]c3ccccc23)C1(C)C (configuration not stated)	7.28*	i
Nc1cc(Cl)ccc1C(=O)OCC(=O)NC1CCCCC1	·	i
COc1ccccc1OCC(=O)N/N=C/c1c(O)ccc2ccccc12	-6.05	-6.05*
COc1cc(NC(=S)NCc2cccnc2)cc(OC)c1	-7.41	-7.41*
COc1ccccc1/C=C/C=N/NC(=O)c1cc(-c2ccc(C)o2)[nH]n1	·	i
O=Cc1coc2ccc3ccccc3c2c1=O	-8.08	-8.08*
CO/N=C/c1cc([N+](=O)[O-])ccc1Sc1ccc(C)cc1	-7.42	-7.42*
CC(C)(CO)NCc1ccccc1OCC(=O)Nc1ccccc1	·	i
O=C(Cc1sc(-c2ccccc2)nc1-c1ccccc1)Nc1ccccc1	0.16	i
Cc1cc(C)c(C(=O)COC(=O)[C@H](C)Nc2ccc(C(F)(F)F)cc2[N+](=O)[O-])c(C)c1	-6.24	-6.24*
COc1ccc(N(C(=O)c2snc(C(N)=O)c2N)C(C(=O)NC2CCCC2)c2cccs2)c(OC)c1 (configuration not stated)	-8.03	-8.03*
SMILES	KCNQ2 enhance	KCNQ2 inh
Oc1ccc(NCc2cccc(OCc3ccc(F)cc3)c2)cc1	-5.85	-5.85*
CN(Cc1ccccc1)c1ncc(C=O)s1	0.19	i
COc1ccc(-n2c(CCc3ccccc3)nnc2SCC(=O)NCc2ccccc2)cc1	·	i
CC(/C=C1\SC(=S)N(NC(=O)c2ccccc2C)C1=O)=C\c1ccccc1	·	i
CCCCn1c(N)c(N(CCC(C)C)C(=O)CCN2C(=O)C3CC=CCC3C2=O)c(=O)[nH]c1=O (configuration not stated)	·	i
OC(CNCCc1ccc(C(F)(F)F)cc1)COc1cccc2ccccc12 (configuration not stated)	-7.1	-7.1*
COc1ccc(OC)c(CCNC(=O)CCC(=O)N2CCOc3ccc(C)cc32)c1	·	i
C=CCn1c(NCc2ccc(OC)cc2)nc2ccccc21	·	i
O=c1c2ccccc2nc(/C=C/c2ccccc2)n1CCCO	2.5	i
COc1cc(-c2nc(C(=O)NCC3CCCO3)cc3c2[nH]c2ccccc23)cc(OC)c1OC (configuration not stated)	-6.67	-6.67*
CCCCN(c1ccccc1)S(=O)(=O)N(C)C	·	i
CCn1ccnc1CN(C)C(=O)CCc1nnc(CCCc2ccccc2)o1	·	i
COc1ccc(-c2nc(=S)[nH][nH]2)cc1	-8.38	-8.38*
CCOP(=O)(OCC)C(Nc1ccc(C)cc1)c1ccco1 (configuration not stated)	·	i
O=C(N/C=N/O)C(c1ccccc1)c1ncc(C(F)(F)F)cc1Cl (configuration not stated)	·	i
Cc1ccc(S(=O)(=O)NCC(=O)N(CC(=O)NCc2ccco2)Cc2ccc(F)cc2)cc1	·	i
c1ccc(C2C/C(=N\N3CCOCC3)c3ccccc3O2)cc1 (configuration not stated)	·	i
C/C(=N\OCc1nc2ccccc2c(=O)n1/N=C/c1cc(C)cc([N+](=O)[O-])c1O)c1ccccc1	-8.31	-8.31*
O=S(=O)(NCc1cccnc1)c1ccc(Cl)c2ccccc12	·	i
C=CCn1c(CSCc2ccc(Cl)cc2)nnc1SCC(=O)NCc1ccccc1	-6.55	-6.55*
Cc1ccc(C)c(NC(=S)NNC(=O)c2cc3c(s2)CCC(C)C3)c1 (configuration not stated)	11.3*	i
COc1ccc(/C=C/C(=O)O)cc1COc1cccc(C)c1	0.61	i
COc1ccc(NC(=O)CSc2ccc3nnc(-c4ccccn4)n3n2)c(OC)c1	·	i
O=C(CSc1nnc(CNC(=O)c2ccccc2)o1)NCC1CCCO1 (configuration not stated)	·	i
O=C(CCNC(=O)c1ccccc1Cl)Nc1ccc(Cl)c(C(F)(F)F)c1	0.53	i
SMILES	KCNQ2 enhance	KCNQ2 inh
C=CCc1ccccc1OCC(=O)NNC(=S)NCc1ccccc1	·	i
CCOC(=O)N1CCC(c2cc(=O)n3[nH]cc(C(=O)OC)c3n2)CC1	·	i
COc1cccc(N(CC(=O)NCCSCc2ccc(Cl)cc2)S(C)(=O)=O)c1	·	i
COc1ccc(NC(=O)CN(C)C(=O)c2cc(-c3ccc(OC)cc3)nc3ccccc23)cc1	0.28	i
Cc1noc(C)c1CSc1nc2ccccc2c(=O)n1-c1ccccc1	-7.06	-7.06*
CCCN(CCC)CC(O)CN1C(=O)N(CN2C(=O)N(CC(O)CN(CCC)CCC)C(=O)C2(C)C)C(C)(C)C1=O (configuration not stated)	·	i
Nc1c2c(nc3ccccc13)CSCC2	·	i
COc1ccc(NC(=O)C(CC(=O)O)C(C)c2ccccc2)cc1 (configuration not stated)	·	i
CCOc1cc2c3c(c1)C(C)=CC(C)(C)N3C(=O)C2=O	1.9	i
Cc1cccc(N(C(=O)Cc2cccs2)C(C(=O)NC2CCCC2)c2ccncc2)c1 (configuration not stated)	·	i
COc1ccccc1N1CCN(c2ccc3cc(S(=O)(=O)N4CCCCC4)ccc3n2)CC1	-5.56	-5.56*
Cc1ccccc1OCc1nnc(SCC(=O)NCc2ccccc2)n1C	·	i
N=C1SCC(=O)N1c1ncc(Cc2ccc(F)cc2)s1	6.87*	i
CC(=O)Nc1cc(NC(C)=O)cc(C(=O)OCC(=O)Nc2ccc(S(=O)(=O)NC3=NCCCCC3)cc2)c1	0.67	i
CC1=CC(C#N)(C#N)C(C#N)(C#N)C(c2ccccc2)N1 (configuration not stated)	·	i
COc1ccc(-n2c(=O)c3c4c(sc3n(CC(=O)NCC3CCCO3)c2=O)CCCC4)c(OC)c1 (configuration not stated)	·	i
CC(Sc1nnc(-c2ccc(Cl)cc2Cl)n1Cc1ccccc1)C(=O)Nc1nccs1 (configuration not stated)	·	i
